Data from PubChem BioAssay (NCATS).
Results filed as inconclusive are left out. Active and inactive are the calls of the source. Unless noted, calls come from the whole dose curve; as a rule, active = well fitted curve in either direction with a large enough effect (not every such curve was filed as active); inconclusive = small, poorly fitted or top-dose-only effect, or another doubt; inactive = flat fitted curve, though single readings scatter.

How the values were obtained:
[1] = AP1 Signaling Pathway (AID 357); details: ME-180 AP-1-bla reporter, EGF-induced, beta-lactamase ratio, 5 h; at 17.2 µM (top of the series) unless noted; note: % is set by controls: 0 for no effect and ±100 for the full control effect
Method in brief: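 ME-180 cells with beta-lactamase reporter under AP-1 response element, stimulated with EC50 EGF; compounds tested in titration series, 5 h at 37 °C. CCF4 substrate added 2.5 h at room temperature; 460/530 nm emission ratio gave %activity and AC50.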

[2] = NFAT Signaling Pathway (AID 444); details: Jurkat NFAT-bla M1, carbachol, beta-lactamase ratio, 5 h; at 17.2 µM (top of the series) unless noted;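 note: carbachol stimulus at about its EC50 of 1 µM final; % is set by controls: 0 for no effect and ±100 for the full control effect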
Method in brief: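 Jurkat cells carrying an NFAT-driven β-lactamase reporter and co-transfected muscarinic M1 receptor were treated with compound plus carbachol (1 uM final, an EC50 level) for 5 h at 37 °C. CCF4 loading followed for 1 h at RT; 460/530 nm ratio gave %activity.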

[3] = Stat Signaling Pathway (AID 446);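 note: ME-180 cervical cancer cells given 40 pM IL-6 alongside compound; SIE-controlled beta-lactamase reporter measured as 460/530 nm FRET emission ratio; % is set by controls: 0 for no effect and ±100 for the full control effect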
Method in brief: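 Screening format detects activators and inhibitors alike: ME-180 SIE-bla cells stimulated at 40 pM IL-6 for 5 hrs with compound, then dual-emission beta-lactamase read at 405 nm excitation.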

[4] = biological target: Glucocorticoid receptor (Homo sapiens) (UniProt P04150); test: GR-GFP Redistribution (AID 450;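 active = compounds whose dose series gives a full or clear partial fitted curve of increased nuclear translocation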; note: potency is the fitted concentration of half-maximal effect); details: U2OS GR-GFP nuclear translocation, laser cytometry, 2 h
Glucocorticoid receptor (Homo sapiens), sequence (P04150 whole entry, looked up): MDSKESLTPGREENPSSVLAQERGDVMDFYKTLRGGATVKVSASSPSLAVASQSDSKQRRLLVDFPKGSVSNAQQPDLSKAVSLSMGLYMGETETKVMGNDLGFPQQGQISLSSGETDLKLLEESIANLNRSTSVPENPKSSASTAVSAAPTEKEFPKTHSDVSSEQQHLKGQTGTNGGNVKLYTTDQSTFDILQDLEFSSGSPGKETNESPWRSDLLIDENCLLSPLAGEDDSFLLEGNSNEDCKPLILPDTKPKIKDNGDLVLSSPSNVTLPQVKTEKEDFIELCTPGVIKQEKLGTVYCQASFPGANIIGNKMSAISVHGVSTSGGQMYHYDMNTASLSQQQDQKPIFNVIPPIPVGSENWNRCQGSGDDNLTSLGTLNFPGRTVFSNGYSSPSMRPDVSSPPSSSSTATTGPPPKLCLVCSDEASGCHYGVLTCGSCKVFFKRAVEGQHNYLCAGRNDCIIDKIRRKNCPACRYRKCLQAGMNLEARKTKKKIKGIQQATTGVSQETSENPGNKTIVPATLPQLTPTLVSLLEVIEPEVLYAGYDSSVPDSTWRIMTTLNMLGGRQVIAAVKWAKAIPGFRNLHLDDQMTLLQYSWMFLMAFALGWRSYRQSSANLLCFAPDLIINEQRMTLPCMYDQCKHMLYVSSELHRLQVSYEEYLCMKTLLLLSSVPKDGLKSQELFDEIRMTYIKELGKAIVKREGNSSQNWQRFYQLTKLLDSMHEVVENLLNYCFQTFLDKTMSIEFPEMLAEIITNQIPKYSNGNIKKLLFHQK

Cc1ccc2c(c1)[C@@H]1CN(C)CC[C@@H]1N2C(=O)Nc1cccc(C(F)(F)F)c1
inactive: activity change, negative = inhibition [1] 28.8% | activity change, negative = inhibition [2] -12.5% | outcome [3] | Potency [4] > 20.6 µM

c1ccc(Cn2ccnc2)cc1
inactive: activity change, negative = inhibition [1] 3.97% | activity change, negative = inhibition [2] -0.8% | outcome [3] | Potency [4] > 20.6 µM

CC(C)Cc1[nH]c(=O)c(C#N)c2c1CCC2
inactive: activity change, negative = inhibition [1] 8.3% | activity change, negative = inhibition [2] 18.5% | outcome [3] | Potency [4] > 20.6 µM

CCCc1nc2ccccc2c(=O)n1-c1ccccc1OC
inactive: activity change, negative = inhibition [1] -13.4% | activity change, negative = inhibition [2] 1.18% | outcome [3] | Potency [4] > 20.6 µM

Cn1c(O)c(C=NCCCNC2CCCCC2)c(=O)n(C)c1=O
inactive: activity change, negative = inhibition [1] 3.35% | activity change, negative = inhibition [2] -13.3% | outcome [3] | Potency [4] > 20.6 µM

COC(=O)C(O)(c1c[nH]c2ccccc12)C(F)(F)F (configuration not stated)
inactive: activity change, negative = inhibition [1] -14.1% | activity change, negative = inhibition [2] -8.45% | outcome [3] | Potency [4] > 20.6 µM

C=CCC1(CN2CCCCCC2=O)C(=O)NC(=O)NC1=O
inactive: activity change, negative = inhibition [1] 1.22% | activity change, negative = inhibition [2] 2.02% | outcome [3] | Potency [4] > 20.6 µM

Nc1ncc(P(=S)(N2CCOCC2)N2CCOCC2)s1
inactive: activity change, negative = inhibition [1] 10.9% | activity change, negative = inhibition [2] 4.78% | outcome [3] | Potency [4] > 20.6 µM

CC(=C1C(=O)c2ccccc2C1=O)N1CCN(CCN=Cc2c(O)n(C)c(=O)n(C)c2=O)CC1
inactive: activity change, negative = inhibition [1] -15.2% | activity change, negative = inhibition [2] -5.34% | outcome [3] | Potency [4] > 20.6 µM

COc1ccc(C(=O)CC2C(=O)N(C)C(=O)N(C)C2=O)cc1
inactive: activity change, negative = inhibition [1] 8.4% | activity change, negative = inhibition [2] -29.5% | outcome [3] | Potency [4] > 20.6 µM

NCC1(c2ccc3c(c2)OCCO3)CCCC1
inactive: activity change, negative = inhibition [1] 3.9% | activity change, negative = inhibition [2] -11.3% | outcome [3] | Potency [4] > 20.6 µM

CC(=O)CC(C)(C)n1c[n+](C)nn1
inactive: activity change, negative = inhibition [1] -8.26% | activity change, negative = inhibition [2] -3.99% | outcome [3] | Potency [4] > 20.6 µM

CN(C)CCc1nn[nH]n1
inactive: activity change, negative = inhibition [1] 1.85% | activity change, negative = inhibition [2] -0.26% | outcome [3] | Potency [4] > 20.6 µM

OC1(c2ccc(F)cc2)CCNC1 (configuration not stated)
inactive: activity change, negative = inhibition [1] 7.87% | activity change, negative = inhibition [2] -14.3% | outcome [3] | Potency [4] > 20.6 µM

CCCCOCCCn1c(N)c(C(=O)OC(C)COC)c2nc3ccccc3nc21 (configuration not stated)
inactive: activity change, negative = inhibition [1] -11.7% | activity change, negative = inhibition [2] 29.2% | outcome [3] | Potency [4] > 20.6 µM

O=P(c1ccccc1)(c1ccccc1)N1CCCCC1
inactive: activity change, negative = inhibition [1] -9.35% | activity change, negative = inhibition [2] -3.91% | outcome [3] | Potency [4] > 20.6 µM

CCCCSP1(=S)NCCCN1
inactive: activity change, negative = inhibition [1] -7.63% | activity change, negative = inhibition [2] -2.25% | outcome [3] | Potency [4] > 20.6 µM

CC(=O)[C@@]1(O)CC[C@H]2[C@@H]3CC=C4C[C@@H](O)CC[C@]4(C)[C@H]3CC[C@@]21C
inactive: activity change, negative = inhibition [1] 0.531% | activity change, negative = inhibition [2] 10.8% | outcome [3] | Potency [4] > 20.6 µM

CCCCC1(CN2CCCC2=O)C(=O)NC(=O)NC1=O
inactive: activity change, negative = inhibition [1] 7.49% | activity change, negative = inhibition [2] -2.56% | outcome [3] | Potency [4] > 20.6 µM

COc1ccc(-n2c(SC)nc3ccccc3c2=O)cc1
inactive: activity change, negative = inhibition [1] 0.0474% | activity change, negative = inhibition [2] 12.3% | outcome [3] | Potency [4] > 20.6 µM

COc1ccccc1-n1c(O)c(C=NCCCn2ccnc2)c(=O)[nH]c1=O
inactive: activity change, negative = inhibition [1] 6.21% | activity change, negative = inhibition [2] 10.5% | outcome [3] | Potency [4] > 20.6 µM

O=c1[nH]c(=O)n(Cc2ccco2)c(O)c1C=NCCN1CCOCC1
inactive: activity change, negative = inhibition [1] 12.8% | activity change, negative = inhibition [2] -0.917% | outcome [3] | Potency [4] > 20.6 µM

O=c1c(C=NCCN2CCNCC2)c(O)n(C2CCCCC2)c(=O)n1C1CCCCC1
inactive: activity change, negative = inhibition [1] 4.2% | activity change, negative = inhibition [2] 18.3% | outcome [3] | Potency [4] > 20.6 µM

COc1cccc(-n2c(O)c(C=NCCN3CCOCC3)c(=O)[nH]c2=O)c1
inactive: activity change, negative = inhibition [1] 0.139% | activity change, negative = inhibition [2] 11% | outcome [3] | Potency [4] > 20.6 µM

CCN(CC)c1ccc(N=Cc2c(O)n(-c3ccccc3C)c(=O)[nH]c2=O)cc1
inactive: activity change, negative = inhibition [1] -21.6% | activity change, negative = inhibition [2] -29.8% | outcome [3] | Potency [4] > 20.6 µM

COc1ccc(Cn2c(O)c(C=NCCN3CCOCC3)c(=O)[nH]c2=O)cc1
inactive: activity change, negative = inhibition [1] -6.69% | activity change, negative = inhibition [2] -3.63% | outcome [3] | Potency [4] > 20.6 µM

CCn1c(O)c(C(=O)CC2NCCc3ccccc32)c(=O)n(CC)c1=S (configuration not stated)
inactive: activity change, negative = inhibition [1] 5.38% | activity change, negative = inhibition [2] 22.3% | outcome [3] | Potency [4] > 20.6 µM

CCOCCN1CCC(OC(C)=O)C(C)C1 (configuration not stated)
inactive: activity change, negative = inhibition [1] -2.51% | activity change, negative = inhibition [2] -5.87% | outcome [3] | Potency [4] > 20.6 µM

CN(C)CCOC(=O)c1cn(Cc2ccccc2)c2ccccc12
inactive: activity change, negative = inhibition [1] 16% | activity change, negative = inhibition [2] -13.6% | outcome [3] | Potency [4] > 20.6 µM

O=c1[nH]c2ccccc2c(=O)n1-c1cccc(Cl)c1
inactive: activity change, negative = inhibition [1] 24.2% | activity change, negative = inhibition [2] -3.58% | outcome [3] | Potency [4] > 20.6 µM

OCCOCC#CCN1CCOCC1
inactive: activity change, negative = inhibition [1] 12.1% | activity change, negative = inhibition [2] -4.14% | outcome [3] | Potency [4] > 20.6 µM

CC1=NOC2(C)Nc3ncnn3C(c3ccccc3)C12 (configuration not stated)
inactive: activity change, negative = inhibition [1] 20.5% | activity change, negative = inhibition [2] -2.94% | outcome [3] | Potency [4] > 20.6 µM

O=c1[nH]c(=O)n(Cc2ccco2)c(O)c1C=NCCCn1ccnc1
inactive: activity change, negative = inhibition [1] 10% | activity change, negative = inhibition [2] -8.42% | outcome [3] | Potency [4] > 20.6 µM
